According to PubChem BioAssay (NCI):
Compounds without any hit were thinned out: in the full panel of roughly 83,000, 20% have a hit.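 For each line, cells grew in 96-well plates with the test compound present at a single concentration for 48 hours.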

What was measured:
Assay in all cases: NCI-60 one-dose screen, 48 h (100 = growth as untreated, 0 = no growth, -100 = all killed)
Conditions in all cases: 10 µM; active means growth percent below 10; inactive means the rest
DU-145 prostate = system: DU-145 prostate
K-562 leukemia = system: K-562 leukemia
MALME-3M melanoma = system: MALME-3M melanoma
MDA-MB-231 breast = system: MDA-MB-231 breast
RXF 393 renal = system: RXF 393 renal
SF-295 CNS = system: SF-295 CNS
SF-539 CNS = system: SF-539 CNS
UACC-257 melanoma = system: UACC-257 melanoma
M14 melanoma = system: M14 melanoma
SF-268 CNS = system: SF-268 CNS

Measured: growth

Cc1ccc(Cl)cc1N1C(=O)CC(Sc2ccccc2N)C1=O (stereo not given)
inactive: DU-145 prostate 123% | K-562 leukemia 118% | MALME-3M melanoma 138% | MDA-MB-231 breast 108% | RXF 393 renal 92.5% | SF-295 CNS 111% | SF-539 CNS 105% | UACC-257 melanoma 88.4% | M14 melanoma 118%

CC(C)CCCC(=O)O
inactive: DU-145 prostate 111% | K-562 leukemia 135% | MALME-3M melanoma 98.5% | MDA-MB-231 breast 123% | RXF 393 renal 93% | SF-268 CNS 106% | SF-539 CNS 98.5% | UACC-257 melanoma 117% | M14 melanoma 119%

CCCC[P+](c1ccccc1)(c1ccccc1)c1ccccc1
inactive: DU-145 prostate 62.5% | K-562 leukemia 24.4% | MALME-3M melanoma 41% | MDA-MB-231 breast 84.3% | RXF 393 renal 102% | SF-268 CNS 67.2% | SF-539 CNS 64.5% | UACC-257 melanoma 17% | M14 melanoma 54.9%

CC(CC(=O)c1ccccc1)c1ccccc1 (stereo not given)
inactive: DU-145 prostate 112% | K-562 leukemia 102% | MALME-3M melanoma 93% | MDA-MB-231 breast 119% | SF-268 CNS 110% | SF-295 CNS 95.8% | SF-539 CNS 105% | UACC-257 melanoma 94.1% | M14 melanoma 119%

CC(=O)Nc1cccc(NC(C)=O)n1
inactive: DU-145 prostate 110% | K-562 leukemia 96.6% | MALME-3M melanoma 91.5% | MDA-MB-231 breast 107% | SF-268 CNS 100% | SF-295 CNS 108% | SF-539 CNS 103% | UACC-257 melanoma 102% | M14 melanoma 103%

O=C1OC[C@H]2[C@H](c3ccc(O)c(O)c3)c3cc(O)c(O)cc3C[C@H]12
inactive: DU-145 prostate 108% | K-562 leukemia 180% | MALME-3M melanoma 140% | MDA-MB-231 breast 129% | SF-268 CNS 116% | SF-295 CNS 124% | SF-539 CNS 122% | UACC-257 melanoma 147% | M14 melanoma 120%

CC(=O)c1ccc2c(ccc3ccccc32)c1
inactive: DU-145 prostate 111% | K-562 leukemia 90.5% | MALME-3M melanoma 110% | MDA-MB-231 breast 105% | SF-268 CNS 104% | SF-295 CNS 99.3% | SF-539 CNS 97.5% | UACC-257 melanoma 108% | M14 melanoma 89.1%

O=C(O)CCCCNC(=O)c1ccccc1
inactive: DU-145 prostate 110% | K-562 leukemia 89.3% | MALME-3M melanoma 110% | MDA-MB-231 breast 99.1% | SF-268 CNS 102% | SF-295 CNS 95.1% | SF-539 CNS 99.8% | UACC-257 melanoma 107% | M14 melanoma 98.8%

C/C(=N\O)C1(O)CCCCC1
inactive: DU-145 prostate 100% | K-562 leukemia 106% | MALME-3M melanoma 114% | MDA-MB-231 breast 94.7% | SF-268 CNS 82.7% | SF-295 CNS 110% | SF-539 CNS 99.2% | UACC-257 melanoma 98.3%

COC(=O)CCCCC1=CCC2C(=O)C=C(O)C2C1 (stereo not given)
inactive: DU-145 prostate 104% | K-562 leukemia 90.9% | MALME-3M melanoma 106% | MDA-MB-231 breast 106% | RXF 393 renal 103% | SF-268 CNS 104% | SF-539 CNS 99.8% | M14 melanoma 109%

CC(=O)c1ccc(N=C(C#N)C2=C(O)c3ccccc3C2=O)cc1
inactive: DU-145 prostate 113% | K-562 leukemia 85.5% | MALME-3M melanoma 114% | MDA-MB-231 breast 106% | SF-268 CNS 101% | SF-295 CNS 102% | SF-539 CNS 107% | UACC-257 melanoma 94.2% | M14 melanoma 105%

CN(C)c1nc2c([nH]1)c(=O)n(C)c(=O)n2C
inactive: DU-145 prostate 116% | K-562 leukemia 96.5% | MALME-3M melanoma 101% | MDA-MB-231 breast 107% | SF-268 CNS 105% | SF-295 CNS 104% | SF-539 CNS 107% | UACC-257 melanoma 87.8% | M14 melanoma 108%

C#CC(C(C)C)N(CCO)CCCC (stereo not given)
inactive: DU-145 prostate 112% | K-562 leukemia 102% | MALME-3M melanoma 116% | MDA-MB-231 breast 113% | RXF 393 renal 100% | SF-268 CNS 102% | SF-539 CNS 90.4% | UACC-257 melanoma 97.4% | M14 melanoma 108%
